# HT1080 IDH1KD tx: qHTS for induction of synthetic lethality in tumor cells producing 2HG: qHTS for the HT-1080-IDH1KD cell line | HT-1080 IDH1 knockdown viability, ATP luminescence, 48 h | Potency, µM (series often up to 46.1 µM), for the others: top-dose activity, negative = toxicity, hits mostly cytotoxic | hit rate 2% among 360,000;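 note: potency is the fitted concentration of half-maximal effect; 0% = DMSO wells and -100% = cell-free medium wells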
#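 % activity derives from luminescence (CellTiter-Glo), normalised to DMSO and no-cell wells. HT-1080-IDH1KD cells, 750/well, had 48 h compound exposure at 37 °C.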
# ELG1 DNA repair: qHTS screen for small molecules that inhibit ELG1-dependent DNA repair in human embryonic kidney (HEK293T) cells expressing luciferase-tagged ELG1; Potency, µM (series often up to 46.1 µM), inactives show top-dose activity change, negative = inhibition, usual class: inhibitors; HEK293T ELG1-luciferase reporter, luminescence, 16 h; DNA damage induced by 5-fluorouridine; hit rate 2.3% among 330,000; note: potency is the fitted concentration of half-maximal effect; nearly all actives have a fitted effect of over 55% in size
#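 5-Fluorouridine DNA damage + compound/DMSO, 2,000 cells/well, 16 h, 37 °C/5% CO2. ONE-Glo, 30 min RT, luminescence. Readout = decrease in reporter signal.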
# TDP1 cell noCPT: qHTS for Inhibitors of human tyrosyl-DNA phosphodiesterase 1 (TDP1): qHTS in cells in absence of CPT; DT40 Tdp1-/- hTDP1 cells, no CPT, ATP luminescence, 48 h; Potency, µM (doses to about 46.2 µM), for the others: at the highest dose activity change, negative = growth inhibition, actives largely listed as inhibitors; hit rate 15% among 420,000; note: potency is the fitted concentration of half-maximal effect; nearly all actives have a fitted effect of over 55% in size
#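 Cells were dispensed at 400 per well, compounds added by pin tool, plates incubated ≥48 hr at 37 °C, then CellTiter-Glo added for 30 min at room temperature before luminescence reading. Line: DT40 Tdp1-/- complemented with hTDP1; camptothecin omitted.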
# DT40 TDP1 CPT: qHTS for Inhibitors of human tyrosyl-DNA phosphodiesterase 1 (TDP1): qHTS in cells in presence of CPT; chicken DT40 Tdp1-/-;hTDP1 cells + 20 nM CPT, ATP luminescence, 48 h; Potency, µM (top dose mostly 46.2 µM), without a hit: at the top dose activity change, negative = growth inhibition, usual class: inhibitors; hit rate 12% among 420,000; note: potency is the fitted concentration of half-maximal effect; nearly all actives have a fitted effect of over 55% in size
#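 Chicken DT40 Tdp1-/- cells stably complemented with human TDP1 were seeded at 400 cells/well in medium containing 20 nM camptothecin, exposed to pin-transferred compounds, and grown at 37 °C for at least 48 hr. Viability was read as ATP luminescence.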
# HT1080NT lethal: qHTS for induction of synthetic lethality in tumor cells producing 2HG: qHTS for the HT-1080-NT fibrosarcoma cell line | HT-1080-NT fibrosarcoma viability, CellTiter-Glo ATP luminescence, 48 h | Potency, µM (top dose mostly 46.1 µM), without a hit: at the highest dose activity, negative = less viability, usual class: cytotoxic | hit rate 1.6% among 360,000;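 note: NT is the 2HG producing partner of a matched IDH1 knockdown line; potency is the fitted concentration of half-maximal effect; 0% = DMSO-treated cells and -100% = media-only wells without cells; nearly all actives have a fitted effect of over 55% in size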
#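 Read-out is CellTiter-Glo luminescence after 10 minutes at room temperature, following 48 hours' compound treatment of HT-1080-NT cells (750 cells/well, RPMI, 5% FBS, 37 degrees C).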
# IL1B secr inh: qHTS for Inhibitors of Inflammasome Signaling: IL-1-beta AlphaLISA Primary Screen. hit rate 4.7% among 360,000. activity change, % at 57.5 µM. THP-1 LPS/ATP IL-1B secretion, AlphaLISA, 16 h; active compounds read low. AID 743279, 2014; in the data active = activity change below about -50%; inconclusive = mostly about -30% to -49%
#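 THP-1 cells pretreated 1 hr with compounds (up to 57.5 uM final), then stimulated with LPS (250 ng/mL final) plus ATP (1.25 mM final); secreted IL-1B measured by AlphaLISA after 16 hr, decreased signal indicating inhibition.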
# * = called active by the depositor; ? = inconclusive; . = no result given; [ ] = another dose, or the depositor's remark. Rows were chosen to be rich in hits. Some 19% of all compounds tested hit in one or more screens of this group. Unless noted, calls come from the whole dose curve; as a rule, active = well fitted curve in the direction sought with a large enough effect; inconclusive = small, poorly fitted or top-dose-only effect, or another doubt; inactive = no such curve, though single readings can be large; an effect the other way counts as inactive or inconclusive. Unless noted, % is set by controls: 0 for no effect and ±100 for the full control effect.
SMILES,HT1080 IDH1KD tx,ELG1 DNA repair,TDP1 cell noCPT,DT40 TDP1 CPT,HT1080NT lethal,IL1B secr inh
CC(C)Oc1ccc(F)cc1-c1cc(C(=O)NC2CCCCC2)[nH]n1,-27%,.,15µM*,?,5%,-20
C/C(=C\c1ccccc1)C(=O)N1CCN(Cc2ccc3c(c2)OCO3)CC1,-2%,7.3µM*,-14%,-20%,-22%,-69*
O=C(CSc1ccc2ccccc2n1)N/N=C/c1ccccc1O,?,16µM*,5.8µM*,5.2µM*,?,299
COc1ccc(/C=C/C(=O)C2(O)CCCCC2)cc1,?,?,?,?,-6%,-92*
C=CCSc1nc2ccccc2n1C(=O)/C=C/c1ccc(OC)c(OC)c1,2.5µM*,?,3.5µM*,5µM*,?,-102*
O=C1C2CCCN2C(=O)N1CCN1CCN(c2cccc(C(F)(F)F)c2)CC1 (stereo unspecified),15%,.,8.2µM*,-4%,12%,56
COc1ccccc1N(C)S(=O)(=O)c1ccc(Cl)c(C(=O)NNC(=O)c2ccccc2O)c1,-1%,26%,?,?,-4%,112
CCCCCCCC1CC(/C(C)=N/NC(N)=O)OC1=O (stereo unspecified),10%,-1%,?,18µM*,18%,14
O=C(Nc1ccc2nc(SCC(=O)N3CCOCC3)sc2c1)c1cccc(Cl)c1,.,.,18µM*,15µM*,.,.
CCN(CC)Cc1nc2nc(Cl)c(Cl)nc2[nH]1,1%,.,0%,-7%,1%,3
CCOC(=O)C(=CNc1cc(C)ccc1C)C(=O)OCC,14%,?,16µM*,?,1%,-24
COC(=O)c1ccc(N=NN2CCOCC2)cc1,29%,?,-2%,6%,22%,-9
Clc1ccc(/C=C/c2ccc3ccccc3n2)c(Cl)c1,.,.,?,-6%,.,.
COc1ccccc1CNc1nc2cc(-c3ccccc3C)sc2c(=O)n1C,?,.,23µM*,?,?,-22
Cc1ccnc(NC(=O)c2cc(-c3ccc(Cl)s3)nc3ccccc23)c1,-3%,?,18µM*,10µM*,-20%,11
CC(=O)/C=C/c1ccc2ccccc2n1,?,-23%,2.6µM*,5.2µM*,?,-120*
Cc1cccc(N2CCN(C(=O)Cn3nc(C)c4sc5ccccc5c4c3=O)CC2)c1C,.,.,4%,-2%,.,.
Clc1ccc(-c2cn(-c3ccccc3)c3[n+]2CCS3)cc1,-11%,-12%,6.5µM*,?,-12%,-51*
Cc1nn(-c2ccc(F)cc2)c(C)c1CNC(=O)c1ccc(-n2cc(NC(=O)c3ccoc3)cn2)cc1,.,.,12µM*,-15%[9.04 µM],.,.
CCN1CCN(C(=O)c2cc(-c3ccco3)nc3ccccc23)CC1,0%,?,-4%,-6%,-4%[9.24 µM],0
O=C(NCc1ccccc1)NC(O)C(Cl)(Cl)Cl (stereo unspecified),2%,17%,-4%,2%,11%,2

# Screening data as filed in PubChem.
